Assay outcomes: PubChem, several laboratories
Shn3 3UTR inh: reduces Shn3 3'UTR luciferase signal in osteoblasts | Clone20 osteoblast Shn3 3'UTR firefly luciferase, 24 h | AID 588674 | inhibition, % at 12.5 µM | 360,000 tested, 0.52% active;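 active = mean inhibition of at least 75% with every replicate also reaching 75%; inconclusive = mean inhibition at least 75% but some replicate below; inactive = mean inhibition below 75%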;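 also: 0% = median of neutral control wells and 100% = pilot-screen positive control compound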
Gli-Sufu antag: antagonists of Gli-Sufu signaling | inhibition, % at 5 µM | Sufu-KO-LIGHT fibroblasts, Gli luciferase reporter luminescence | 340,000 tested, 0.74% active | AID 588413;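 active = inhibition above about 55%, limit read from the data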;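 also: 0% = DMSO-treated cells and 100% = wells with medium but no cells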
Jurkat NFkB inh: inhibitors of the PMA/ionomycin-induced NF-kB reporter in Jurkat cells; AID 435003; 330,000 tested, 0.53% active; PMA/ionomycin-induced NF-kB luciferase reporter, luminescence; inhibition, % at 4 µM; in the data active = inhibition above about 50%
697 NFkB inh: inhibitors of the PMA/ionomycin-induced NF-kB reporter in 697 B cells; 330,000 tested, 0.33% active; 697 B-cell NF-kB luciferase reporter, 16 h; inhibition, % at 4 µM; in the data active = inhibition above about 35%
Mdm2-MdmX inh: inhibitors of human Mdm2/MdmX interaction; O15151+Q00987; SaOS-2 split-luciferase Mdm2/MdmX complementation, luminescence; inhibition, % at 8 µM; 330,000 tested, 3% active;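 active = inhibition of at least 50% at 8 µM in the primary screen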
Target sequence (O15151 whole entry, looked up): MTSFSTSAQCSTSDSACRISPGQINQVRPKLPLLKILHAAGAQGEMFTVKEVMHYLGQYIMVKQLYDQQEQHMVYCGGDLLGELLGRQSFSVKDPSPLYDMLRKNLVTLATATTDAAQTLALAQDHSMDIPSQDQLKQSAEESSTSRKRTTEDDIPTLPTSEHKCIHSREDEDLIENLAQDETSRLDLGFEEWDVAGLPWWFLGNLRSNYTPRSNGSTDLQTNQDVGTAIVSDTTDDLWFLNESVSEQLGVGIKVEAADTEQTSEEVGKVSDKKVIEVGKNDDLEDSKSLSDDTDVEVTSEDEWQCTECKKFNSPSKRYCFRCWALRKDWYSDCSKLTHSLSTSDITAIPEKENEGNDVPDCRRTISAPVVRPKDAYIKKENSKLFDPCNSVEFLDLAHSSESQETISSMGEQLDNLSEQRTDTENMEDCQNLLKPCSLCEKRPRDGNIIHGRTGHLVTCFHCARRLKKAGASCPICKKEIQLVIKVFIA
Target sequence (Q00987 whole entry, looked up): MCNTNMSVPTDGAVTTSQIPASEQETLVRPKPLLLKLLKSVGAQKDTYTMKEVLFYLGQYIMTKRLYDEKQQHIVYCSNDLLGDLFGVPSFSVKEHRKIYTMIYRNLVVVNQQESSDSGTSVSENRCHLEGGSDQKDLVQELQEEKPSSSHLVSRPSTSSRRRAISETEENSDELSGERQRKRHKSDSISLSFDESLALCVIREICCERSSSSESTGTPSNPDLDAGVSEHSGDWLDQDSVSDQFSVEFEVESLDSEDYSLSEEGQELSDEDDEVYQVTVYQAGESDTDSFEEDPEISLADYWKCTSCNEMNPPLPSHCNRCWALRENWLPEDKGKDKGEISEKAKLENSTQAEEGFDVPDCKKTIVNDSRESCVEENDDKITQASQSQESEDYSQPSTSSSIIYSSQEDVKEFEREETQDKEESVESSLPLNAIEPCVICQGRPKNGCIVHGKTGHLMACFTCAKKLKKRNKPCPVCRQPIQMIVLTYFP
An asterisk follows results filed as active; ? = inconclusive; · = no result shown. A selection: hits, their analogues and other compounds. The true share with any hit is near 3.8%.

SMILES	Shn3 3UTR inh	Gli-Sufu antag	Jurkat NFkB inh	697 NFkB inh	Mdm2-MdmX inh
C=C1C(=O)OC2CC1C(OC(C)=O)CC(C)=CCCC(C)=CCCC2(C)O (centres undefined)	94*	·	·	·	·
CCc1c(O)nc(SCC(=O)Nc2ccccc2)n(-c2ccccc2)c1=O	96*	4	5	6	-3
Cc1ccc(NC(=O)/C=C/c2ccc3c(c2)OCO3)nc1	-114	-108	-104	-93	-241
Cc1ccc2c(COC(=O)C3CSC4(C)CCC(=O)N34)cc(=O)oc2c1C (centres undefined)	0	14	-3	6	4
O=S(=O)(/C(=C\c1ccc(C(F)(F)F)cc1)c1nc2ccccc2[nH]1)c1ccccc1	93*	-31	·	·	·
COc1ccc(N2CCN(C(=O)CSc3nnc4n3C(C)(C)Cc3ccccc3-4)CC2)cc1	25	14	10	-17	21
Clc1ccc(C2Nc3cccc4cccc(c34)N2)c(Cl)c1	12	-34	·	·	·
COc1cccc(/C=N/Nc2nccnc2Cl)c1O	86*	68*	-34	-108	48
CCc1ccc(-n2c(O)c(C=NCCN(CC)CC)c(=O)[nH]c2=O)cc1	96*	0	·	·	·
Oc1ccc(C=NNc2ccccn2)c(O)c1	86*	44	·	·	·
CCc1nn(CC(=O)NCCCc2ccccc2)c(=O)c2cc3c(OC)cccc3n12	-15	3	-3	4	11
COc1ccc(CNC(=O)CSc2nnc(-c3ccc(NC(C)=O)cc3)n2C)cc1	-1	3	12	14	20
CCc1ccc(Nc2cc(=O)n(C3CCCCC3)c(=O)[nH]2)cc1	-1	-15	-15	-41	21
N#Cc1ccc(-c2ccc(OCC(=O)Nc3cccnc3)cc2)cc1	89*	-2	35	3	23
C=CC(=O)Nc1cccc(Nc2nc(N[C@H]3CC[C@H](N(C)C)CC3)nc3c2ncn3C(C)C)c1	68	76*	·	·	·
OCCNc1nc(Nc2ccc(Cl)cc2)nc(N2CCCC2)n1	87*	13	-7	-14	8
COc1ccc(NC(=O)CN(C)C(=O)c2cccc(S(=O)(=O)Nc3ccccc3Cl)c2)cc1	19	-7	7	0	4
CC(C)COC(=O)N(C)C[C@@H]1OCc2cnnn2CCCC(=O)N([C@@H](C)CO)C[C@H]1C	18	·	·	·	·
CC(=O)C1=C(c2ccc(Br)cc2)C(=O)c2ccccc2C1=O	97*	16	·	·	·
CC[C@]12c3[nH]c4ccccc4c3CCN1C(=O)C(CC(=O)NCC13CC4CC(CC(C4)C1)C3)C[C@@H]2C(=O)N1CCN(C(=O)c2ccco2)CC1 (some centres undefined)	46	13	13	-7	37
S=C(NN=Cc1ccccn1)N(Cc1ccccn1)Cc1ccccn1	81	82*	·	·	·
CCOC(=O)C1(C)CCN1C(=O)c1cccc2ccccc12 (centres undefined)	2	·	·	·	·
O=[N+]([O-])/C=C/c1cn(Cc2ccc(Cl)cc2)c2ccccc12	89*	-7	5	-2	26
CC(=O)c1ccc(NC(=S)N2CC(C)CC(C)C2)cc1 (centres undefined)	6	1	-4	-16	6
Cc1ccc2nc(NC(=O)COC(=O)c3cccnc3)sc2c1	-65	-38	-69	-53	-44
SMILES	Shn3 3UTR inh	Gli-Sufu antag	Jurkat NFkB inh	697 NFkB inh	Mdm2-MdmX inh
CC1CC(C)(C)Nc2ccc(N=O)cc21 (centres undefined)	93*	7	·	·	·
CCOC(=O)c1c2c(n(Cc3ccccc3)c1C)C(=O)C(=O)c1ccccc1-2	89*	23	·	·	·
O=C(COC(=O)c1ccc(CSc2ccc(Cl)cc2)cc1)Nc1ccccc1	-8	-5	-7	2	-17
CCN(CC)CCN(C(=O)/C=C/c1cccs1)c1nc2ccc(Cl)cc2s1	-4	2	8	-32	28
CC1CC(C)CN(S(=O)(=O)c2ccc3c(c2)CC(=O)N3)C1 (centres undefined)	8	-2	-2	10	12
O=S(=O)(Nc1cc(Sc2ncn[nH]2)c(O)c2ccccc12)c1ccccc1	93*	-8	40	-20	-8
COc1ccccc1C1CCCN1Cc1nc(-c2cc3c(cc2Cl)OCO3)oc1C (centres undefined)	7	34	-3	-16	22
O=[N+]([O-])c1ccc(/C=N/N=C/c2ccc([N+](=O)[O-])o2)o1	98*	49	·	·	·
C/C(CC(=O)N1CCCC1)=N\NC(=O)c1cc2ccccc2cc1O	-4	1	1	-3	41
Cc1ccccc1NC(=O)CSc1nc(Nc2ccccc2)nc(N2CCOCC2)n1	3	15	10	16	20
CCOc1ccc(CCNC(=O)c2cc3c(s2)CS(=O)(=O)C3)cc1OCC	6	0	0	-3	10
Cc1oc2c(c1C(=O)c1ccc(Cl)cc1)C(=O)C(=O)c1ccccc1-2	93*	-8	·	·	·
CCC(OC(=O)CN1C(=O)C(=O)c2ccccc21)C(=O)Nc1ccccc1OC (centres undefined)	3	-21	-2	8	4
O=C(Cc1ccccc1)Nc1ccc2oc(-c3cccnc3)nc2c1	2	-19	-33	-57	-23
COc1cccc(OCCn2cc(C(C)=O)c3ccccc32)c1	87*	15	34	-21	24
CCOC(=O)C1CCN(C(=O)c2sc3nc(C)nc(N4CCC(C)CC4)c3c2C)CC1	88*	13	-5	-7	-11
COCCCN(C(=O)CCOc1ccc(C)cc1)c1c(N)n(Cc2ccccc2)c(=O)[nH]c1=O	12	-2	-5	0	31
O=[N+]([O-])c1cc2cccnc2c2ncccc12	-1	1	-4	-34	22
COc1ccc(NC(=O)COc2nc3ccccc3nc2N2CCOCC2)c(OC)c1	-17	0	-14	12	20
COCCN(C(=O)COC(=O)CCOc1ccccc1C)c1c(N)n(Cc2ccccc2)c(=O)[nH]c1=O	1	-5	-4	14	12
CC1=C(C#N)C(C(F)(F)F)(C(F)(F)F)N=C(c2ccco2)N1	89*	10	-16	-1	18
COc1ccc(Br)cc1/C=C/C(=O)c1ccc(NC(C)=O)cc1	97*	12	·	·	·
Cc1ccc(NS(=O)(=O)c2ccc(NC(=O)CSc3ccc(Cl)cc3)cc2)c(C)c1	29	3	-2	5	33
CCC(C)(C)NC(=O)C1CCN(c2nc(OC)nc(OC)n2)CC1	-22	-4	2	15	3
COc1ccc(C(=O)C2CCCN(C(=O)/C=C/c3ccccn3)C2)c(C)c1 (centres undefined)	-8	-8	1	-2	-8
O=C1C(Br)=C(c2ccccc2)C(c2ccccc2)=C1c1ccccc1	98*	5	·	·	·
O=C1C(Cc2ccccc2)NC(=S)N1Cc1ccccc1 (centres undefined)	14	2	0	-5	4
C=C1CC(COc2ccc3c(C)c(Cl)c(=O)oc3c2)(c2ccccc2)OC1=O (centres undefined)	96*	6	·	·	·
